These compounds were tested on glycogen synthase kinase-3 (GSK3A per assay name; protocol says GSK3B) (assay: compounds binding glycogen synthase kinase-3 – biochemical, small-molecule microarray, 635 nm fluorescence, GSK3A, primary screen (AID 1103; further: the record names both GSK3A and GSK3B)). Details: fluorescence 635 nm, higher = more signal.
`Cc1ccc(F)cc1S(=O)(=O)N[C@@H]1CCN(Cc2cccc3[nH]ccc23)C1` showed a composite z-score of 0.67. `O=C1C2C=CC(C(O)c3ccco3)N(Nc3ccccc3)C2C(=O)N1c1ccccc1` (stereo not given) gave a composite z-score of -0.678. Work on `CCOC(=O)C1=CCC(c2ccco2)N(S(=O)(=O)c2ccc(C)cc2)C1` (stereo not given) yielded a composite z-score of 1.3. `O=C(NCCN1CCOCC1)[C@@H]1c2ccccc2C(=O)N(Cc2ccccc2)[C@H]1c1ccc(CO)cc1` showed a composite z-score of -1.13. In the case of `CCOC(=O)C1=C[C@@H](c2ccccc2)N(S(=O)(=O)c2ccc(C)cc2)[C@H]1c1ccccc1`, the composite z-score is reported as -0.193. Compound `COCCOC(=O)N1C(=O)[C@@]2(c3cc(C#Cc4ccc(OC)cc4)ccc31)[C@H](c1ccc(OCCO)cc1)N1[C@H](c3ccccc3)[C@H](c3ccccc3)OC(=O)[C@H]1[C@@H]2C(=O)Nc1nc2ccccc2s1` has a composite z-score of 0.506. For `[N-]=[N+]=Nc1ccccc1C[C@]1(C(=O)O)N=C(c2ccc(OCCCO)cc2)O[C@H]1c1ccccc1N=[N+]=[N-]`, the composite z-score was 1.06. `CC=CC(O)C1C=CC2C(=O)NC(=O)C2N1Nc1ccccn1` (stereo not given) gave a composite z-score of 0.717. Work on `CCOC(=O)C1=C[C@@H](C(C)(C)C)N(S(=O)(=O)c2ccc(C)cc2)[C@H]1c1ccccc1` yielded a composite z-score of 1.29. `COC(=O)[C@@]1(Cc2ccc(F)cc2)[C@H]2c3cc(C(=O)N4CCCC4)n(CC4CC4)c3C[C@H]2CN1C(=O)c1ccccc1` gave a composite z-score of 0.621. Work on `CO[C@H]1O[C@H](CO)[C@@H](OC(=O)Nc2ccc(C#N)cc2)[C@@H]2OC(=O)[C@H](Cc3cccc(Br)c3)C/C=C/C[C@@H](Cc3cccc(Br)c3)C(=O)O[C@@H]12` yielded a composite z-score of -0.037. `COC(=O)[C@@]1(Cc2ccccc2)[C@H]2c3cc(C(=O)N(C)C)n(CCn4cc([N+](=O)[O-])nc4C)c3C[C@H]2CN1C(=O)c1ccccc1` was tested, and the composite z-score was 0.793. `Cc1ccc(N2C(=O)c3ccccc3[C@](C)(C(=O)NCc3ccccc3)[C@@H]2c2ccc(CO)cc2)nc1` showed a composite z-score of -0.341. Compound `COC(=O)[C@@]1(Cc2ccc(F)cc2)[C@H]2c3cc(C(=O)N4CCCC4)n(C)c3C[C@H]2CN1C(=O)c1ccccc1` has a composite z-score of 0.128. In the case of `CC(C)C(=C=CC[C@@H](O)c1cccc(OCCO)c1)C[C@@H](O)c1ccccn1`, the composite z-score is reported as -0.366. `O=C(O)[C@H]1C[C@H]2C(=O)N[C@@H](Cc3ccccc3)C(=O)N2[C@H]1c1cccc(OCCO)c1` was tested, and the composite z-score was 0.874. Work on `COc1ccc([Si](C)(C)[C@@H]2[C@@H](CC(=O)N3Cc4ccccc4C[C@H]3CO)O[C@]3(C(=O)N(Cc4ccc(N5CCC5=O)cc4)c4ccccc43)[C@H]2C)cc1` yielded a composite z-score of 0.852. `Cc1ccc([C@H]2C(C(=O)O)=C[C@@H](C(C)(C)C)N2S(=O)(=O)c2ccc(C)cc2)cc1` was tested, and the composite z-score was 1.31. `CN1C(=O)[C@@]2(Cc3ccccc3)N=C(c3ccc(OCCCO)cc3)O[C@H]2c2ccccc21` showed a composite z-score of 1.32. `COCCCNC(=O)[C@@]1(Sc2ccc(C)cc2)CC(=O)N(C(C)C)[C@@H]1c1ccc(CO)cc1I` gave a composite z-score of -0.0859. Work on `CC(C)C(=C=CC[C@@H](O)c1cccc(OCCO)c1)C[C@@H](O)COCc1ccccc1` yielded a composite z-score of -0.174. In the case of `COC(=O)[C@@]1(Cc2ccccc2)[C@H]2c3cc(C(=O)N4CCCC4)n(CCSCCO)c3C[C@H]2CN1C(=O)c1ccccc1`, the composite z-score is reported as 0.954. `CCOC(=O)C1=C[C@@H](C(C)(C)C)N(S(=O)(=O)c2ccc(C)cc2)[C@H]1c1cccc(Cl)c1` was tested, and the composite z-score was 1.31. Compound `C=C[C@H](C)[C@H](OC(=O)Nc1ccc(OC)cc1)c1ccc(OCCO)cc1` has a composite z-score of -0.78. Compound `C[C@]1(C(=O)O)c2ccccc2C(=O)N(Cc2ccc(OC(F)(F)F)cc2)[C@H]1c1ccc(CO)cc1` has a composite z-score of -0.502.

These compounds were tested against Epidermal growth factor receptor (Homo sapiens) (UniProt P00533) (assay: compounds binding epidermal growth factor receptor – biochemical, small-molecule microarray, 635 nm fluorescence, primary screen (AID 1104;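 further: score merges 667 nm emission intensity with spot signal to noise over triplicate slides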)). Details: EGFR binding, higher = more signal.
Chain of Epidermal growth factor receptor (Homo sapiens) (P00533 whole entry, looked up): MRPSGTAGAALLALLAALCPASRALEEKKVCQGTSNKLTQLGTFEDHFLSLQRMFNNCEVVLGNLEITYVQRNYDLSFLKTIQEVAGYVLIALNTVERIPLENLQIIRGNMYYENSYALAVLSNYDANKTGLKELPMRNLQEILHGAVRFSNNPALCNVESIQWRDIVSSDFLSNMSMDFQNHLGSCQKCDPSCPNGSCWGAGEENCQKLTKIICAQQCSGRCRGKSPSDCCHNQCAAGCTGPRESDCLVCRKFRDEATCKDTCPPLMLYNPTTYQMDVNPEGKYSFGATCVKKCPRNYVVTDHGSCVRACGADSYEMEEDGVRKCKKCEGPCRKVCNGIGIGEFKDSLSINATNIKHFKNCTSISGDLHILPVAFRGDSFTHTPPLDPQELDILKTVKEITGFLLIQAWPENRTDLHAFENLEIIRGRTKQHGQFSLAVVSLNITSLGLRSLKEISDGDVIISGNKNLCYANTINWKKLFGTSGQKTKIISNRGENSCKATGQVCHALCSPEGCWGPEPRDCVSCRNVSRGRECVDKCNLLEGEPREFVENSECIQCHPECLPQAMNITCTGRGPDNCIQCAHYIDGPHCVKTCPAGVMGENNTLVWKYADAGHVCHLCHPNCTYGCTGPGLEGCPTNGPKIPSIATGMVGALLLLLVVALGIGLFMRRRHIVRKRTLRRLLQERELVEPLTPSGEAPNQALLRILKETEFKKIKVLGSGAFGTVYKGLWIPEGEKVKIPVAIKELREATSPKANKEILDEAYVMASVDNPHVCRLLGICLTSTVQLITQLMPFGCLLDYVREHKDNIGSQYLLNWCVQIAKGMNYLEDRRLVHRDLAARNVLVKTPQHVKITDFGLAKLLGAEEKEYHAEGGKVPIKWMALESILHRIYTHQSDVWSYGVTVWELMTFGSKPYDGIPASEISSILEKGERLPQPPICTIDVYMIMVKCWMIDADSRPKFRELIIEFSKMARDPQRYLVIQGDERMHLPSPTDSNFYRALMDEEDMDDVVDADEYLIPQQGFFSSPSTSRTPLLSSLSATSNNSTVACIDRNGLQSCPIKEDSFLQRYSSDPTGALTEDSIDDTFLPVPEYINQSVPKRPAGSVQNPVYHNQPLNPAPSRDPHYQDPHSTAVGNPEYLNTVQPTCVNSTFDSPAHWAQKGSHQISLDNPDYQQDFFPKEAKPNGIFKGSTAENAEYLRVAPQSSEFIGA
Compound `COc1cc(NN2C(C(O)c3ccc(I)cc3)C=CC3C(=O)N(c4ccccc4)C(=O)C32)cc(OC)c1OC` (stereo not given) has a composite z-score of 0.266. With `CN(C)CCCC[C@@H]1NC(=O)[C@@H]2C[C@H](C(=O)O)[C@H](c3cccc(OCCO)c3)N2C1=O` the composite z-score was -0.277. Work on `CN1C(=O)C2C=CC(C(O)c3cc(C(F)(F)F)cc(C(F)(F)F)c3)N(Nc3ccccc3)C2C1=O` (stereo not given) yielded a composite z-score of -0.0397. `C=C(/C(=C/C[C@H](OC(=O)c1ccncc1)c1ccccc1OCCO)c1cnc2ccccc2c1)C(C)C` gave a composite z-score of 1.15. In the case of `COC(=O)[C@@]1(Cc2ccccc2CN=[N+]=[N-])N=C(c2ccc(OCCCO)cc2)O[C@H]1c1ccccc1`, the composite z-score is reported as -0.0819.

From PubChem BioAssay
